# In all, about 1,400 compounds went through this assay and about 10 (0.7%) were called active. Entries that show only a call come without a potency. Inconclusive results (about 2%) are left out. Calls come from the whole dose curve; as a rule, active = well fitted inhibition curve with a large enough effect; inconclusive = small, poorly fitted or top-dose-only effect; inactive = flat fitted curve, though single readings scatter. This excerpt belongs to a sample that is enriched for actives.
# Target: Luciferin 4-monooxygenase (Photinus pyralis) (UniProt P08659)
# Sequence (P08659 whole entry, looked up): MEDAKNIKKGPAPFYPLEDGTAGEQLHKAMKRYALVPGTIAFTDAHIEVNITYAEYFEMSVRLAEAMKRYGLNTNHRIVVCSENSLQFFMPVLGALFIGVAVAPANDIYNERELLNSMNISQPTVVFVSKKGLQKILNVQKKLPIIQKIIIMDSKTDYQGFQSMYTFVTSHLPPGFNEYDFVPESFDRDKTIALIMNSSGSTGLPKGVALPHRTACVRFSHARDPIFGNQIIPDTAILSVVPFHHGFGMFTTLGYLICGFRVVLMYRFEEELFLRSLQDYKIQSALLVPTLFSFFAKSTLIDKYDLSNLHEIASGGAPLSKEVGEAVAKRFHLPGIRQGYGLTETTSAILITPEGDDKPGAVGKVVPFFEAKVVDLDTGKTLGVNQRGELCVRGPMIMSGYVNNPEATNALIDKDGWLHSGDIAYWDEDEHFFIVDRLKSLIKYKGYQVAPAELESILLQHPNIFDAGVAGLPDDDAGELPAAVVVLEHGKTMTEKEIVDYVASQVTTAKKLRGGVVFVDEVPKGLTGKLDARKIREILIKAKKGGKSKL
# Assay: Natriuretic polypeptide receptor (hNpr1) antagonism - Confirmation firefly luciferase (FLuc) inhibition counterscreen
# Settings: purified FLuc enzyme, luminescence, Km substrate; series mostly up to 57.6 µM
# Source text: Firefly (Photinus pyralis) luciferase (FLuc) is one of the more frequently used transcriptional reporter genes, and it has also been developed as a cellular sensor for cyclic nucleotides. (Fan F & Wood KV, 2007; Fan F et al., 2008) However, a significant number of compounds that populate chemical libraries have been identified as FLuc ligands which can be mistaken for modulators of the intended targeted pathways, receptors or enzymes. (Auld, DS et al. 2008; Thorne, N et al. 2012) Therefore, the FLuc enzyme assay conducted at sensitive Km level substrate conditions is used to counter-screen for potential FLuc ligands. Auld DS, Thorne N, Nguyen DT & Inglese J A specific mechanism for nonspecific activation in reporter-gene assays. ACS Chem Biol. 2008, 3: 463-470. DOI: 10.1021/cb8000793 Fan F, Binkowski BF, Butler BL, Stecha PF, Lewis MK, Wood KV. Novel genetically encoded biosensors using firefly luciferase. ACS Chem Biol. 2008, 3: 346-351. DOI: 10.1021/cb8000414 Fan F and Wood KV. Bioluminescent assays for high-throughput screening. Assay Drug Dev Technol. 2007, 5: 127-136. […] Chemistry & Biology, 2012, 19: 1060-1072. DOI.org/10.1016/j.chembiol.2012.07.015
# PROTOCOL TABLE (as described by Inglese J, Shamu CE and Guy RK. 2007) SEQUENCE No. (e.g., 1, 2, 3, etc.); PARAMETER (e.g., Cells, Incubation, Reagent, etc.); VALUE and DESCRIPTION. FLUC KM ENZYME COUNTERSCREEN (Thorne, N.T. et al. 2012) 1. Reagent. Add 3 uL of D-luciferin substrate buffer per well into Greiner 1536-well white/solid bottom high base, medium bind plates. 2. Compounds. Library compounds and PTC124 control added at 23nL per well, transferred by Pin Tool. 3. Incubation. Incubate plates at room temperature for […], protect from light. 4. Reagent. Add 1uL of P. pyralis luciferase (FLuc) per well of Greiner 1536-well plates. 5. Incubation. Incubate plates at room temperature for 10 min., protect from light. 6. Detector. FLuc luminescence measured using CCD-based camera (Viewlux). NOTES (numbers refer to Sequence numbers above) 1. Substrate buffer: 10 uM D-luciferin final concentration in 50 mM Tris-Acetate, pH 7.6, 10 mM Mg-Acetate, 10 uM ATP, 0.01% Tween-20, and 0.05% BSA buffer added at 3uL/well to 13 x Greiner 1536-well white/solid bottom high base, medium bind plates. 2. PTC124 stock solution prepared (10 mM in DMSO; Auld D.S. et al. 2010). Working dilution for dispense = 10 mM stock dilution (57.5 uM final concentration; 16-pt 1:3 titration in duplicate = final concentration range of 57.5 uM - 4 pM). 23nL of library compounds, PTC124 control or DMSO vehicle control transferred to the 13 substrate-containing Greiner white/solid bottom high base, medium bind plates in 11 interplate 1:3 titrations (see Yasgar, A. et al. 2008) with Pintool. 3. Substrate incubated for 30-50 min. at ambient temperature protected from light with metal lid. 4. Enzyme solution: 10 nM P. pyralis luciferase (FLuc) final concentration in 50 mM Tris-Acetate, pH 7.6 added at 1uL to 13 x Greiner 1536-well white/solid bottom high base, medium bind plates. 5. Substrate and enzyme incubated with test library compounds and controls for 10 min. at ambient temperature protected from light with metal lid. 6. Read final Luminescence on the ViewLux. [Exposure = 30 s.; Gain = High; Speed = Slow; and Binning = 2X.] REFERENCES: Auld DS, Lovell S, Thorne N, Lea WA, Maloney DJ, Shen M, Rai G, Battaile KP, Thomas CJ, Simeonov A, Hanzlik RP and Inglese J. Molecular basis for the high-affinity binding and stabilization of firefly luciferase by PTC124. […] Chemistry & Biology, 2012, 19: 1060-1072. doi.org/10.1016/j.chembiol.2012.07.015 Yasgar A, Shinn P, Jadhav A, Auld DS, Michael S, Zheng W, Austin CP, Inglese J and Simeonov A, Compound Management for Quantitative High-Throughput Screening. J. Assoc. Lab. Auto., 2008, 13: 79-89. doi: 10.1016/j.jala.2007.12.004
row,Structure (SMILES),Potency
1,Cc1nn2c(c1-c1ccccc1-c1ccccc1)N(CC1CC1)CCC2,inactive
2,O=C(CCC1CCN(C(=O)c2ccccc2F)CC1)Nc1cccc(Cl)c1,inactive
3,Cc1cc(CNC(=O)c2ccc(-c3ccccc3Cl)o2)n(C)n1,inactive
4,CN(C)CCNC(=O)C(C)(C)Oc1nn(Cc2cccc(Cl)c2)c2ccccc12,inactive
5,O=C(c1ccc(F)cc1Cl)N1CCC(n2cc(-c3nc(-c4ccccc4)no3)nn2)C1 (stereo unspecified),inactive
6,O=C(c1ccccn1)N1CC(Oc2ccc(-c3noc(C4CC4)n3)cc2)C1,inactive
7,COc1ccc(-c2noc(CC3CCN(C(=O)Cc4ccc(C)cc4)CC3)n2)cc1,inactive
8,COC(=O)C1=C(C)N=C2SC=C(CC(=O)NCCC(C)C)N2C1c1ccccc1Cl (stereo unspecified),inactive
9,COc1ccc(OCC2(C)COc3ccc(C(=O)Nc4cccnc4)cc3N2)cc1 (stereo unspecified),inactive
10,CC(=O)N1CCC(NC[C@H]2O[C@H](Cc3cc(-c4cccc(O)c4)on3)CC[C@@H]2O)CC1,inactive
11,COC(=O)c1cccc(NC(=O)CCNc2c(C)nc3cnccn23)c1,inactive
12,O=c1[nH]c(C2CCCN(Cc3ccccn3)C2)nn1-c1ccc(Cl)cc1 (stereo unspecified),inactive
13,CC1=NS(=O)(=O)N(C)C=C1C(=O)OCc1nc(-c2ccc(C)cc2)no1,inactive
14,CN(Cc1csc(-c2ccccc2)n1)c1cc(C2CC(O)C2)nc(N)n1 (stereo unspecified),inactive
15,COc1ccc(C2Cn3nnc(C(=O)N4CCN(C(=O)c5cccc(Cl)c5)CC4)c3CO2)cc1 (stereo unspecified),inactive
16,COc1ccccc1Nc1cnc2ccc(N(C)Cc3cccnc3)nn12,inactive
17,COc1ccc(-c2noc(CC3CCN(C(=O)CC4CCCCC4)CC3)n2)cc1,inactive
18,Cc1ccc(OCc2nc(C3CCN(C(=O)CCc4nc5ccc(Cl)cc5[nH]4)CC3)no2)cc1,inactive

row,Structure (SMILES),Potency
1,COc1ccc(CCNC(=O)c2noc(-c3ccc(C)cc3)n2)cc1OC,inactive
2,c1ccc(CO[C@@H]2CO[C@H]3[C@@H]2OC[C@@H]3n2nnnc2SCc2ccco2)cc1,inactive
3,O=C(c1ccccc1)N1CCC(C(=O)N2CCC(Cc3nc(-c4ccc(F)cc4)no3)CC2)CC1,inactive
4,C1CCC(COCCc2noc(C3CNC3)n2)C1,inactive
5,O=C(NCC1CC1)c1nc2c(o1)CCN(Cc1cccc(F)c1F)CC2,inactive
6,O=C(c1cc(F)ccc1Cl)N1CCN(c2cc(-c3ccc(F)cc3)[nH]n2)CC1,inactive
7,COc1cccc(NC(=O)Cn2c(N(C)Cc3ccccc3)nc(C)cc2=O)c1,inactive
8,Cc1cc(N2CCCC(Cn3cc(Cc4ccccc4)nn3)C2)nc(N)n1 (stereo unspecified),inactive
9,COc1ccc(CC(=O)N2CCC(Cc3nc(-c4ccccc4)no3)CC2)cc1OC,inactive
10,N#Cc1cccc(CN2CCC(C3=NC(O)c4cc(F)ccc4N3)CC2)c1 (stereo unspecified),inactive
11,Cc1noc(C)c1-c1cc(-c2ccccc2Oc2ccccc2)cn2cncc12,inactive
12,CC1(C(=O)NCc2ccc3c(c2)OCO3)CCc2cnc(NCc3ccccc3)nc21 (stereo unspecified),inactive
13,Cc1nn2c(c1-c1ccnn1C(C)C)N(CC1CCOCC1)CCC2,inactive
14,Cc1noc(C)c1-c1cnc2[nH]cc(CC(=O)N3CCOCC3)c2c1,inactive
15,COc1ccc(-c2noc(CC3CCN(C(=O)Cc4ccccc4)CC3)n2)cc1,inactive
16,O=C(N1CCN(c2cc(-c3ccc(Cl)cc3)[nH]n2)CC1)C1(c2ccccc2)CC1,inactive
17,CC(C)c1noc(-c2cn(C3CCN(C(=O)c4ccc(N(C)C)cc4)C3)nn2)n1 (stereo unspecified),inactive
18,COc1cccc(CNC(=O)Cn2c(N(C)Cc3ccccc3)nc(C)cc2=O)c1OC,inactive
